{"source": "paper PMC8384837", "about": "“Expanding the binding specificity for RNA recognition by a PUF domain”"}
{"target": "PUM1 PUF domain R3-VYG (Homo sapiens, UniProt Q14671 828-1176, C935V;R936Y;Q939G)", "assay": "yeast three-hybrid, YBZ-1, SC-Leu-His + 0.5 mM 3-AT, 4 days", "details": "tags: N-Gal4 AD-HA kept; label: inside an RPR1-promoter hybrid RNA with tandem MS2 sites; ssRNA", "outline": "(§1)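 Pumilio-1 PUF domain libraries, randomized (NNK) at the three base-contacting residues of each repeat, were co-expressed with matching RNA elements from a centromeric plasmid in strain YBZ-1 (LexA–MS2 coat fusion, HIS3 reporter). Transformants were plated on SC-Leu (input) and SC-Leu-His + 0.5 mM 3-AT (selection) for four days, and repeat regions were PCR-amplified and Illumina-sequenced. The interaction score is the log2 change in variant frequency from input to selection, with pseudocount 1 where absent.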"}
{"sequence": "GGCUAGAACUAGUGGAUCCCCCGGCGCCCGGCGGCUCGAGCCCGGGUAAGUGUAAGUAGUCUGCAUGCCGCCGGGCGCCAUGCCUGCAGGUCGACUCUAGAAAACAUG", "binding signal": "1.12 log2 enrichment (interaction score)"}
{"sequence": "GGCUAGAACUAGUGGAUCCCCCGGCGCCCGGCGGCUCGAGCCCGGGUAAGUGUAAAUAGUCUGCAUGCCGCCGGGCGCCAUGCCUGCAGGUCGACUCUAGAAAACAUG", "binding signal": "3.51 log2 enrichment (interaction score)"}
{"sequence": "GGCUAGAACUAGUGGAUCCCCCGGCGCCCGGCGGCUCGAGCCCGGGUAAGUGUAAUUAGUCUGCAUGCCGCCGGGCGCCAUGCCUGCAGGUCGACUCUAGAAAACAUG", "binding signal": "2.46 log2 enrichment (interaction score)"}
{"target": "PUM1 PUF domain R5-RRQ (Homo sapiens, UniProt Q14671 828-1176, C1007R)", "assay": "yeast three-hybrid, YBZ-1, SC-Leu-His + 0.5 mM 3-AT, 4 days", "details": "tags: N-Gal4 AD-HA kept; label: inside an RPR1-promoter hybrid RNA with tandem MS2 sites; ssRNA", "outline": "as §1"}
{"sequence": "GGCUAGAACUAGUGGAUCCCCCGGCGCCCGGCGGCUCGAGCCCGGGUAAGUGUCAAUAGUCUGCAUGCCGCCGGGCGCCAUGCCUGCAGGUCGACUCUAGAAAACAUG", "binding signal": "4.75 log2 enrichment (interaction score)"}
{"sequence": "GGCUAGAACUAGUGGAUCCCCCGGCGCCCGGCGGCUCGAGCCCGGGUAAGUGUGAAUAGUCUGCAUGCCGCCGGGCGCCAUGCCUGCAGGUCGACUCUAGAAAACAUG", "binding signal": "1.79 log2 enrichment (interaction score)"}
{"sequence": "GGCUAGAACUAGUGGAUCCCCCGGCGCCCGGCGGCUCGAGCCCGGGUAAGUGUAAAUAGUCUGCAUGCCGCCGGGCGCCAUGCCUGCAGGUCGACUCUAGAAAACAUG", "binding signal": "3.35 log2 enrichment (interaction score)"}
{"target": "PUM1 PUF domain R3-MRR (Homo sapiens, UniProt Q14671 828-1176, C935M;Q939R)", "assay": "yeast three-hybrid, YBZ-1, SC-Leu-His + 0.5 mM 3-AT, 4 days", "details": "tags: N-Gal4 AD-HA kept; label: inside an RPR1-promoter hybrid RNA with tandem MS2 sites; ssRNA", "outline": "as §1"}
{"sequence": "GGCUAGAACUAGUGGAUCCCCCGGCGCCCGGCGGCUCGAGCCCGGGUAAGUGUAAGUAGUCUGCAUGCCGCCGGGCGCCAUGCCUGCAGGUCGACUCUAGAAAACAUG", "binding signal": "4.82 log2 enrichment (interaction score)"}
{"sequence": "GGCUAGAACUAGUGGAUCCCCCGGCGCCCGGCGGCUCGAGCCCGGGUAAGUGUAAAUAGUCUGCAUGCCGCCGGGCGCCAUGCCUGCAGGUCGACUCUAGAAAACAUG", "binding signal": "0.71 log2 enrichment (interaction score)"}
{"sequence": "GGCUAGAACUAGUGGAUCCCCCGGCGCCCGGCGGCUCGAGCCCGGGUAAGUGUAAUUAGUCUGCAUGCCGCCGGGCGCCAUGCCUGCAGGUCGACUCUAGAAAACAUG", "binding signal": "3.08 log2 enrichment (interaction score)"}
{"sequence": "GGCUAGAACUAGUGGAUCCCCCGGCGCCCGGCGGCUCGAGCCCGGGUAAGUGUAACUAGUCUGCAUGCCGCCGGGCGCCAUGCCUGCAGGUCGACUCUAGAAAACAUG", "binding signal": "0.49 log2 enrichment (interaction score)"}
